Test results taken from PubChem BioAssay (Tox21).
Values joined by “and” are separate entries in the source; they are usually repeats but may differ in a detail not shown here. Equal values may be shown once. Records with an inconclusive call do not appear. Active and inactive are the calls of the source. Unless noted, calls follow the shape of the dose curve; as a rule, active = well fitted curve in the direction sought with a large enough effect in the repeat runs; inconclusive = weak or mixed curves; inactive = no such curve, though single readings can be large; an effect the other way counts as inactive or inconclusive.

How the values were obtained:
[1] = qHTS assay to identify aromatase inhibitors - cell viability counter screen (AID 743084);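 also: cells stimulated with testosterone during compound exposure; nearly all actives have a fitted effect of over 55% in size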
[2] = target: Aryl hydrocarbon receptor (Homo sapiens) (UniProt P35869); assay: qHTS assay to identify small molecule that activate the aryl hydrocarbon receptor (AhR) signaling pathway (AID 743085); also: nearly all actives have a fitted effect of over 15% in size; also: potency is read from the fitted curve at half-maximal effect;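 as to activation: HG2L7.5c1 human HepG2 liver cells with stably integrated DRE-driven firefly reporter; series mostly up to about 70 µM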
Chain of Aryl hydrocarbon receptor (Homo sapiens) (P35869 whole entry, looked up): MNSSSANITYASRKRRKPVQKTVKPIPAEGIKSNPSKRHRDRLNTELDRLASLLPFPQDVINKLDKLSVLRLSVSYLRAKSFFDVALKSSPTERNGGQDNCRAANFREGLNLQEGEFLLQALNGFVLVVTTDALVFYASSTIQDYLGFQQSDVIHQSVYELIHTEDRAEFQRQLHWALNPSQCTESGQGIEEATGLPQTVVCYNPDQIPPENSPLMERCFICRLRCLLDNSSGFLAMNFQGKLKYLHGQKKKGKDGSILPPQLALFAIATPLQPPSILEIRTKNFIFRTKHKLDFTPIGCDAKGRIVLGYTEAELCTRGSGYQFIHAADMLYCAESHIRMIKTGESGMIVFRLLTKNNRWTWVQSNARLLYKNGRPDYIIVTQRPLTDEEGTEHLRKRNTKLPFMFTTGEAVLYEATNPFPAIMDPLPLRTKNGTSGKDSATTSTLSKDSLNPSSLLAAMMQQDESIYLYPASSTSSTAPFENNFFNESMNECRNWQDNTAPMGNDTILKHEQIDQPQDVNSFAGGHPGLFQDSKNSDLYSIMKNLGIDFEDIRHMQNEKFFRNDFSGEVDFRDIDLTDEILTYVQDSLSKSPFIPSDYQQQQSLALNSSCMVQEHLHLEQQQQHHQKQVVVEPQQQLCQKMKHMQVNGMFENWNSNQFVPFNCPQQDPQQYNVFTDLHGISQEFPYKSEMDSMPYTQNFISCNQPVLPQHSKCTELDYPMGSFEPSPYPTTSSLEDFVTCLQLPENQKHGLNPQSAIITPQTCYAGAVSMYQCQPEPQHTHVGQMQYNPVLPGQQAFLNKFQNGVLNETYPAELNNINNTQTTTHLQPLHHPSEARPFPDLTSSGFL
Procedure, shortened: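 AhR agonist activity is inferred from enhanced light output of a DRE-controlled firefly luciferase reporter in HepG2 cells, measured with ONE-Glo following 24 h treatment at 37C.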

[3] = qHTS assay to identify small molecule that activate the aryl hydrocarbon receptor (AhR) signaling pathway - cell viability counter screen (AID 743086);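 also: HepG2 liver cells carrying the AhR DRE luciferase reporter; series mostly up to about 70 µM; nearly all actives have a fitted effect of over 45% in size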
Procedure, shortened: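 HepG2-AhR-luc (HG2L7.5c1) cells, 4000/well, were preincubated 5 h at 37C, exposed to compound in qHTS format for 24 hr at 37C, then given CellTiter-Fluor for 30 min; viability was read as fluorescence in the reporter wells.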

[4] = target: Peroxisome proliferator-activated receptor gamma (Homo sapiens) (UniProt P37231); assay: qHTS assay to identify small molecule agonists of the peroxisome proliferator-activated receptor gamma (PPARg) signaling pathway (AID 743094; active = well fitted activation curve with a large enough effect in the signal ratio in the repeat runs, not every such curve was filed as active; the % refers to the signal ratio)
Chain of Peroxisome proliferator-activated receptor gamma (Homo sapiens) (P37231 whole entry, looked up): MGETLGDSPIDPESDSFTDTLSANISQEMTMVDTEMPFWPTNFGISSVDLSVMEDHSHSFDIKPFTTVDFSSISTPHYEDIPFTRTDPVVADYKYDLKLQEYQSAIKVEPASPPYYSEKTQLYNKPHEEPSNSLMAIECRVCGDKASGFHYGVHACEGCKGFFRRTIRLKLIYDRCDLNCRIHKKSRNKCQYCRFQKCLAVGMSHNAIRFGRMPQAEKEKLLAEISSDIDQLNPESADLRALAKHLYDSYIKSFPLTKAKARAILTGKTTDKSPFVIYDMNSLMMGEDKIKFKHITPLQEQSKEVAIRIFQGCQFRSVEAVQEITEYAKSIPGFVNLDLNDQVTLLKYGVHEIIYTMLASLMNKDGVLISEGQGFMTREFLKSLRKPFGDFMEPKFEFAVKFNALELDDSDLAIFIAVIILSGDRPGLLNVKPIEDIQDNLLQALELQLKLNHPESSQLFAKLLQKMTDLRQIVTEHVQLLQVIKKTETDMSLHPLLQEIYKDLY
Procedure, shortened: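 Compounds dissolved in DMSO were added to PPARg UAS-bla HEK293H cells for 17 h at 37C, and reporter expression was quantified by fluorescence intensity after 1 h with LiveBLAzer B/G FRET substrate.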

[5] = target: Peroxisome proliferator-activated receptor gamma (Homo sapiens) (UniProt P37231); assay: qHTS assay to identify small molecule antagonists of the peroxisome proliferator-activated receptor gamma (PPARg) signaling pathway (AID 743191; calls by dose curve; also: series mostly up to about 63 µM; nearly all actives have a fitted effect of over 30% in size)
Procedure, shortened: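 GeneBLAzer PPARg UAS-bla HEK293H cells carrying a UAS-driven beta-lactamase reporter were plated at 3000 cells/well, preincubated 5 h at 37C, then given compound for 17 h at 37C; LiveBLAzer B/G FRET substrate was read after 1 h at room temperature.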

[6] = qHTS assay to identify small molecule antagonists of the peroxisome proliferator-activated receptor gamma (PPARg) signaling pathway - cell viability counter screen (AID 743194); also: nearly all actives have a fitted effect of over 55% in size
Procedure, shortened: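 PPARg-UAS-bla HEK293H cells were plated, rested 5 h at 37 C, then treated with compounds plus rosiglitazone (50 nM final) for 17 h at 37 C; viability was then read by CellTiter-Glo luminescence after 30 min at room temperature.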

[7] = qHTS assay for small molecule agonists of the antioxidant response element (ARE) signaling pathway (AID 743202; active = well fitted activation curve with a large enough effect in the signal ratio in the repeat runs, not every such curve was filed as active; the % refers to the signal ratio)
Procedure, shortened: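 Compounds delivered in DMSO to ARE-bla HepG2 cells (2,000 cells/well, pre-incubated 5 h) and left 16 h at 37 C. LiveBLAzer B/G FRET substrate then added for 2 h at RT before fluorescence reading.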

[8] = qHTS assay for small molecule agonists of the antioxidant response element (ARE) signaling pathway - cell viability counter screen (AID 743203; calls by dose curve; also: nearly all actives have a fitted effect of over 55% in size)
Procedure, shortened: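 Following 16 hrs of compound treatment at 37C, HepG2 cells with an ARE-controlled beta-lactamase gene were lysed with CellTiter-Glo. Luminescence was read after 30 min at room temperature.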

[9] = qHTS assay for small molecule activators of the heat shock response signaling pathway - cell viability counter screen (AID 743209); also: nearly all actives have a fitted effect of over 50% in size
Procedure, shortened: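 Readout: CellTiter-Glo luminescence, 30 min at room temperature. System: HSE-bla HeLa cells, 1500/well, plated overnight. Treatment: compounds in DMSO, 5 h at 37 C.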

[10] = qHTS assay for small molecule activators of the heat shock response signaling pathway (AID 743210; active = well fitted activation curve with a large enough effect in the signal ratio in the repeat runs, with a control signal flat, not every such curve was filed as active; the % refers to the signal ratio;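 also: HeLa cells with beta-lactamase reporter driven by heat shock elements; series mostly up to about 63 µM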)
Procedure, shortened: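 Reporter gene assay: HeLa cells stably bearing an HSE-bla construct, compound treatment 5 h at 37 C, LiveBLAzer substrate 2.5 h at RT, fluorescence intensity.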

[11] = qHTS assay to identify small molecule agonists of the peroxisome proliferator-activated receptor delta (PPARd) signaling pathway - cell viability counter screen (AID 743211); also: nearly all actives have a fitted effect of over 55% in size
Procedure, shortened: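 qHTS cell viability: PPARd-bla HEK293H; 17 h cpd, 37C; CellTiter-Glo, luminescence at 30 min RT.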

[12] = target: Peroxisome proliferator-activated receptor delta (Homo sapiens) (UniProt Q03181); assay: qHTS assay to identify small molecule agonists of the peroxisome proliferator-activated receptor delta (PPARd) signaling pathway (AID 743212; calls by dose curve)
Chain of Peroxisome proliferator-activated receptor delta (Homo sapiens) (Q03181 whole entry, looked up): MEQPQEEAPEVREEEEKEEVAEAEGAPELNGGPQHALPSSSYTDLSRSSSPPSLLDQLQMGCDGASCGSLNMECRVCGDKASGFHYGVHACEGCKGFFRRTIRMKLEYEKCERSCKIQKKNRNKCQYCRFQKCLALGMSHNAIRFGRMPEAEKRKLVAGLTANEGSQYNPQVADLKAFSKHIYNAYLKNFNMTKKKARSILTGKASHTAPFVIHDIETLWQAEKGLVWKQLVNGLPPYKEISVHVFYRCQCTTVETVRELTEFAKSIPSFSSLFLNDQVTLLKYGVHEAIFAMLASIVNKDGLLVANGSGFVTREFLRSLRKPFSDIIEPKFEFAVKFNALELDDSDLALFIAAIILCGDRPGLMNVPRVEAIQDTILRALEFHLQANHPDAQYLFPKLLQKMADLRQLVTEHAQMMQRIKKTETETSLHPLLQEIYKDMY
Procedure, shortened: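 A PPARd-bla HEK293H line with beta-lactamase under an Upstream Activator Sequence is treated with compounds at 37 C. Substrate loading for 2 h at room temperature precedes the fluorescence measurement.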

[13] = qHTS assay to identify small molecule antagonists of the peroxisome proliferator-activated receptor delta (PPARd) signaling pathway - cell viability counter screen (AID 743213); also: nearly all actives have a fitted effect of over 50% in size
Procedure, shortened: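 Luminescence from CellTiter-Glo, added after the bla read and incubated 30 min at room temperature, gives viability of HEK293H PPARd-bla cells exposed to compounds for 17 h at 37 C with 300 nM L165041.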

[14] = target: Peroxisome proliferator-activated receptor delta (Homo sapiens) (UniProt Q03181); assay: qHTS assay to identify small molecule antagonists of the peroxisome proliferator-activated receptor delta (PPARd) signaling pathway (AID 743215; active = well fitted inhibition curve with a large enough effect in the signal ratio in the repeat runs, not every such curve was filed as active; the % refers to the signal ratio;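 also: cells stimulated with agonist L165041 at 300 nM final during compound exposure; series mostly up to about 62 µM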)
Procedure, shortened: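 HEK293H UAS-bla, PPARd; agonist L165041 300 nM final with cpd in DMSO; 37 C 17 h; FRET substrate, RT 2 h; fluorescence intensity.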

[15] = qHTS assay to identify small molecule agonists of the farnesoid-X-receptor (FXR) signaling pathway - cell viability counter screen (AID 743218); also: nearly all actives have a fitted effect of over 45% in size
Procedure, shortened: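 Parallel cytotoxicity test: compound-treated (16 h, 37 C) HEK 293T FXR-bla reporter cells were lysed with CellTiter-Glo and luminescence recorded.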

[16] = qHTS assay to identify small molecule antagonists of the farnesoid-X-receptor (FXR) signaling pathway - cell viability counter screen (AID 743221; active = well fitted cell-killing curve with a large enough effect in the repeat runs, not every such curve was filed as active; also: nearly all actives have a fitted effect of over 50% in size)
Procedure, shortened: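 After a 5 h settling period, FXR-bla HEK 293T cells receive compound and chenodeoxycholic acid (50 uM final) and incubate 16 h at 37 C; CellTiter-Glo luminescence, read after 30 min at room temperature, reports cell viability.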

[17] = target: Vitamin D3 receptor (Homo sapiens) (UniProt P11473); assay: qHTS assay to identify small molecule agonists of the vitamin D receptor (VDR) signaling pathway (AID 743222; calls by dose curve)
Chain of Vitamin D3 receptor (Homo sapiens) (P11473 whole entry, looked up): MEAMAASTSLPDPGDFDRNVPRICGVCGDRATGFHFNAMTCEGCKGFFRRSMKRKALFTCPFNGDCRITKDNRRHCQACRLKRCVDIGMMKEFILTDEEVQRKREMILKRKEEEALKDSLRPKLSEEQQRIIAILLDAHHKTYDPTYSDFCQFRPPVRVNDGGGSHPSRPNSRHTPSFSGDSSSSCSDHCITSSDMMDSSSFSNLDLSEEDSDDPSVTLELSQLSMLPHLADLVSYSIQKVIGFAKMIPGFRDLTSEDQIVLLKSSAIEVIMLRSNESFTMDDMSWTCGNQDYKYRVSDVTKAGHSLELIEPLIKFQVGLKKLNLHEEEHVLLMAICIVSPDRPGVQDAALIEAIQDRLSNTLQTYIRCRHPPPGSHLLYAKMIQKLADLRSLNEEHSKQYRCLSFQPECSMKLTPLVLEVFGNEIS
Procedure, shortened: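 In VDR-bla cells, compound-induced beta-lactamase expression is quantified by FRET substrate fluorescence. Treatment lasts 16 h at 37C; substrate develops 2 h at room temperature.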

[18] = target: Vitamin D3 receptor (Homo sapiens) (UniProt P11473); assay: qHTS assay to identify small molecule antagonists of the vitamin D receptor (VDR) signaling pathway (AID 743223; active = well fitted inhibition curve with a large enough effect in the signal ratio in the repeat runs, not every such curve was filed as active; the % refers to the signal ratio)
Procedure, shortened: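 Reporter line VDR-bla; stimulus 1alpha,25-(OH)2 vitamin D3, 3 nM final; compound co-addition, 16 h 37C/5% CO2; LiveBLAzer B/G substrate 2 h RT; fluorescence intensity.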

[19] = target: Bile acid receptor (Homo sapiens) (UniProt Q96RI1); assay: qHTS assay to identify small molecule antagonists of the farnesoid-X-receptor (FXR) signaling pathway (AID 743217; active = well fitted inhibition curve with a large enough effect in the signal ratio in the repeat runs, not every such curve was filed as active; the % refers to the signal ratio)
Chain of Bile acid receptor (Homo sapiens) (Q96RI1 whole entry, looked up): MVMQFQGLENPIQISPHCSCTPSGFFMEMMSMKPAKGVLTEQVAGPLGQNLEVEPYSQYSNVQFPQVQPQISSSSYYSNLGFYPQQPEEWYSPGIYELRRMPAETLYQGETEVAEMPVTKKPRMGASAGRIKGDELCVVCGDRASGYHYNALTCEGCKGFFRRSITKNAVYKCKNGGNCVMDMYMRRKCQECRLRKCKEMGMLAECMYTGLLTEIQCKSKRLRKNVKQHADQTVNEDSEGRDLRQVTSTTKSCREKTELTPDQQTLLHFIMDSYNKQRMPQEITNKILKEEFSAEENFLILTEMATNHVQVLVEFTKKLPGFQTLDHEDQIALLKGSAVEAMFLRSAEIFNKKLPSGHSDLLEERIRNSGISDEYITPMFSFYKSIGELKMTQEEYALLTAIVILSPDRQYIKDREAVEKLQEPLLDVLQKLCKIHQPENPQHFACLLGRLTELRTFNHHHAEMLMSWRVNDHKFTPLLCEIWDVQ
Procedure, shortened: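 GeneBLAzer FXR-UAS-bla HEK 293T, CDCA-stimulated (50 uM final). Compound treatment 16 h, 37 °C. Detection: beta-lactamase cleavage of B/G FRET substrate, fluorescence.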

[20] = target: Bile acid receptor (Homo sapiens) (UniProt Q96RI1); assay: qHTS assay to identify small molecule agonists of the farnesoid-X-receptor (FXR) signaling pathway (AID 743220; active = well fitted activation curve with a large enough effect in the signal ratio in the repeat runs, not every such curve was filed as active; the % refers to the signal ratio)
Procedure, shortened: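 Beta-lactamase reporter under UAS control in GeneBLAzer FXR HEK 293T cells (5000/well) measured with LiveBLAzer FRET substrate after 2 h at room temperature. Compound exposure lasted 16 h at 37C.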

Measured: Potency

CC(=O)c1ccccc1[N+](=O)[O-]
not listed: [19] | [20]
inactive: all other assays above

CC(C#N)(CCC(=O)O)N=NC(C)(C#N)CCC(=O)O (configuration not stated)
not listed: [10] | [12] | [14] | [20]
inactive: all other assays above

CCC1C(=O)OCC1Cc1cncn1C (configuration not stated)
not listed: [12] | [15] | [19] | [20]
inactive: all other assays above

C1CCC2(CCCCO2)OC1
not listed: [9] | [13] | [14] | [18] | [19] | [20]
inactive: all other assays above

CN1CC(=O)N/C1=N/C(=O)Nc1cccc(Cl)c1
active: [2] 26.6 µM and 1.68 µM
not listed: [12] | [14] | [18] | [19] | [20]
inactive: all other assays above

COc1c(N2CCNC(C)C2)c(F)cc2c(=O)c(C(=O)O)cn(C3CC3)c12 (configuration not stated)
not listed: [12] | [14] | [15] | [17] | [18] | [20]
inactive: all other assays above

CCOC(=O)C1=NOC(c2ccccc2)(c2ccccc2)C1
not listed: [9] | [14] | [15]
inactive: all other assays above

CC1=CC(=O)[C@H]2C[C@@H]1C2(C)C
not listed: [10] | [18] | [20]
inactive: all other assays above
